Activity calls are given as the source filed them.

Assay [1] concerns Plasmodium falciparum Sir2 (PF13_0152, Sir2A). As to the kind of experiment: Plasmodium falciparum Sir2A binding compounds – biochemical, small-molecule microarray, 635 nm fluorescence, primary screen (AID 1098).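 Note: score merges spot fluorescence intensity with its signal-to-noise ratio.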 To be noted: fluorescence 635 nm, higher = more signal.
Assay [2] can be described thus: probe aDKK1 binding to arrayed compounds – biochemical, biotinylated probe, 635/667 nm fluorescence, primary screen (AID 1099).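 Note: score merges 667nm spot fluorescence with signal to noise across triplicate slides.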 Particulars: small-molecule microarray, higher = more signal.
The nature of assay [3]: probe aCHRDL2 binding to arrayed compounds – biochemical, biotinylated probe, 635/667 nm fluorescence, primary screen (AID 1100). To be noted: small-molecule microarray, higher = more signal.
A short description of assay [4]: change in splice reporter luminescence, either direction, cell-based, HEK293, spliceosome inhibition project, primary screen (AID 1101).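 Note: HEK293 cells carrying a splicing-competent luciferase reporter gene; test concentration not given here.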 Particulars: HEK293 splicing luciferase reporter, 24 h, higher = more signal, called active from +8 up or from −8 down. For orientation: Reporter assays use an easily measured gene product as a stand-in for the process of interest.

In assay [5] the target is Fibroblast growth factor 10 (Homo sapiens) (UniProt O15520). Description: compounds binding fibroblast growth factor 10 – biochemical, small-molecule microarray, 635 nm fluorescence, primary screen (AID 1102). To be noted: FGF10 binding, fluorescence 635 nm, higher = more signal.
Chain of Fibroblast growth factor 10 (Homo sapiens) (O15520 whole entry, looked up): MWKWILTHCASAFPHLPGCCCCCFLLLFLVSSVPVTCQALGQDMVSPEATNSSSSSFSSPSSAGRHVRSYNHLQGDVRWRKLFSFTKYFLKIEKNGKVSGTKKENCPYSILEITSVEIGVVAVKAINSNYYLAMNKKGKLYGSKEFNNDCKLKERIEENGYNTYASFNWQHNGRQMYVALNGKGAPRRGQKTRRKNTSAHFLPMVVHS
In assay [6] the test system is glycogen synthase kinase-3 (GSK3A per assay name; protocol says GSK3B). As to the kind of experiment: compounds binding glycogen synthase kinase-3 – biochemical, small-molecule microarray, 635 nm fluorescence, GSK3A, primary screen (AID 1103). Note: the record names both GSK3A and GSK3B. Particulars: fluorescence 635 nm, higher = more signal.
The target of assay [7] is Epidermal growth factor receptor (Homo sapiens) (UniProt P00533). Description: compounds binding epidermal growth factor receptor – biochemical, small-molecule microarray, 635 nm fluorescence, primary screen (AID 1104).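 Note: score merges 667 nm emission intensity with spot signal to noise over triplicate slides.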 To be noted: EGFR binding, higher = more signal.
Chain of Epidermal growth factor receptor (Homo sapiens) (P00533 whole entry, looked up): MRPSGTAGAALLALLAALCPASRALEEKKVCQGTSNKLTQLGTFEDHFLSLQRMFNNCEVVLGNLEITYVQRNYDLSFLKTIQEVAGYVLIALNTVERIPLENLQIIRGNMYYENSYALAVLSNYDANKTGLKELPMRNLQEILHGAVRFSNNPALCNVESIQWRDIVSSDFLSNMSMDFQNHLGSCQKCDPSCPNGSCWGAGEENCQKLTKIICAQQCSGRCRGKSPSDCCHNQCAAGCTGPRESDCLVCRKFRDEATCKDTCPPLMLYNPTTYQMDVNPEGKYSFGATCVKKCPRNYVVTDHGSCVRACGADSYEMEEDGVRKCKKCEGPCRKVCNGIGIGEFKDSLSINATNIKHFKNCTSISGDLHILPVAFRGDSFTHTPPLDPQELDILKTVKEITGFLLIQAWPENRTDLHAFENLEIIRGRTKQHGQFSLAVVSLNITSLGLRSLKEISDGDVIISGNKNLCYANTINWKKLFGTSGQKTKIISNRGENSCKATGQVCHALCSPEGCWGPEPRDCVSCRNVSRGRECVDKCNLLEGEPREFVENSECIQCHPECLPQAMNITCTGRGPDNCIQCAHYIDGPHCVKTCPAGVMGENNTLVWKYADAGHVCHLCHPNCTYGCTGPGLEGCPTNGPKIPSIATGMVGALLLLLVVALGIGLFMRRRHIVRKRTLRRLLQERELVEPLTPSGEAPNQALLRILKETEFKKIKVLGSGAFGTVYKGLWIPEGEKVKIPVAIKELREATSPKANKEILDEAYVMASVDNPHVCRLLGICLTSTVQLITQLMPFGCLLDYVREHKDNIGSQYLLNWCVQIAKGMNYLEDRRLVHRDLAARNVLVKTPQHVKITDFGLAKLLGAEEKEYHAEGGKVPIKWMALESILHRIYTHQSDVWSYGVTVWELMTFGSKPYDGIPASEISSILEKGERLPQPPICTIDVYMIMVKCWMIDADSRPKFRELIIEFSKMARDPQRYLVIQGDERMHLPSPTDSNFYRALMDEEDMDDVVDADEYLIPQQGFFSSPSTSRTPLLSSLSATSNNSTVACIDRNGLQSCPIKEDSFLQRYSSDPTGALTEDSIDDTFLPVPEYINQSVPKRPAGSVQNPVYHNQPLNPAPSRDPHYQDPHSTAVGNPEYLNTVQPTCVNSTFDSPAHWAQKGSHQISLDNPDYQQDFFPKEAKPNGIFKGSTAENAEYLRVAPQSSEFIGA
The target in assay [8] is Follistatin-related protein 3 (Homo sapiens) (UniProt O95633). As to the kind of experiment: compounds binding follistatin-related protein 3 – biochemical, small-molecule microarray, 635 nm fluorescence, primary screen (AID 1105).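 Note: score merges emission near 667 nm and signal to noise per printed spot across three slides.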 Particulars: FSTL3 binding, higher = more signal.
Chain of Follistatin-related protein 3 (Homo sapiens) (O95633 whole entry, looked up): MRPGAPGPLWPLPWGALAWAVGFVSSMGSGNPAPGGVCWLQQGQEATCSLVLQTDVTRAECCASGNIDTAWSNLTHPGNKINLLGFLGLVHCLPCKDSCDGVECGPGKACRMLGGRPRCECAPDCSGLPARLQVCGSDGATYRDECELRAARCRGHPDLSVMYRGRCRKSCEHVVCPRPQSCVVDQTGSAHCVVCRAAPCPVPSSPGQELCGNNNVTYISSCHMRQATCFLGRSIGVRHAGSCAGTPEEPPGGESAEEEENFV
In assay [9] the target is Dickkopf-related protein 1 (Homo sapiens) (UniProt O94907). As to the kind of experiment: small molecules binding DKK1 protein – biochemical, small-molecule microarray, 635 nm fluorescence scan, primary screen (AID 1106).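 Note: score merges emission near 667 nm with signal to noise over three replicate slides.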 To be noted: higher = more signal.
Chain of Dickkopf-related protein 1 (Homo sapiens) (O94907 whole entry, looked up): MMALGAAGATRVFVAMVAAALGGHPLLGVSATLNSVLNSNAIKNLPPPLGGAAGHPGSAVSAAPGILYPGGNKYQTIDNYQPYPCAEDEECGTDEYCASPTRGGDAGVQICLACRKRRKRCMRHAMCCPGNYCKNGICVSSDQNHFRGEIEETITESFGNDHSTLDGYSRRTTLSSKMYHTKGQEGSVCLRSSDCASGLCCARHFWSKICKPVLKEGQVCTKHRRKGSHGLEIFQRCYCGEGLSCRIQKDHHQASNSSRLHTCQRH
Assay [10] has as its system Inhibin beta A chain (activin A). As to the kind of experiment: small molecules binding activin A – biochemical, small-molecule microarray, 635 nm fluorescence scan, primary screen (AID 1107).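 Note: mouse activin A protein probed at 4.33 µg/mL on printed slides; score merges bound-protein fluorescence near 667 nm with spot signal-to-noise.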 To be noted: INHBA, higher = more signal.
The test system of assay [11] is Human papillomavirus type 1a protein E7 (residues 44-93). As to the kind of experiment: small molecules binding HPV E7 44-93 – biochemical, small-molecule microarray, residues 44-93, 635 nm fluorescence, primary screen (AID 1108).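 Note: E7 fragment applied at 1 µg/mL in TBST for 1 h at 4 C; score combines spot fluorescence with its signal to noise ratio.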 Particulars: fluorescence 635 nm, higher = more signal.
Assay [12] can be described thus: hepatitis C replication reporter changes, two-sided – Huh7 cells, luciferase reporter, HCV replication inhibitor project, primary screen (AID 1109).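 Note: huh7 hepatoma cells harbouring a luciferase neomycin HCV replicon reporter; luciferase luminescence as measure of HCV replicon replication; test concentration not given here.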 To be noted: Huh7 HCV replicon luciferase reporter, 48 h; higher = more signal.
The target of assay [13] is Left-right determination factor 2 (Homo sapiens) (UniProt O00292). As to the kind of experiment: small molecules binding LEFTY2 protein – biochemical, small-molecule microarray, 635 nm fluorescence scan, primary screen (AID 1110). To be noted: higher = more signal.
Chain of Left-right determination factor 2 (Homo sapiens) (O00292 whole entry, looked up): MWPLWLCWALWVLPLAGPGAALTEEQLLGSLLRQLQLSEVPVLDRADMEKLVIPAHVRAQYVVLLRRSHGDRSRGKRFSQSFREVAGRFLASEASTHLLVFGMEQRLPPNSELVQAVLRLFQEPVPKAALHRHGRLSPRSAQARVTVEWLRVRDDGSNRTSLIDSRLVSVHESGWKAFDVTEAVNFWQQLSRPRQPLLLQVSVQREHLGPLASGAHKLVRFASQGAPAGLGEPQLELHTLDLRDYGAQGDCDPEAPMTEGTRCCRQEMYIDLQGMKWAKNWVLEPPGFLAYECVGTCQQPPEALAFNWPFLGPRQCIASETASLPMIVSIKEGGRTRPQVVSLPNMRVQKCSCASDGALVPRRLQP
The target in assay [14] is Calmodulin-1 (Homo sapiens) (UniProt P0DP23). Description: small molecules binding calmodulin-1 with EGTA – biochemical, small-molecule microarray, Cy5-labelled CALM1, profiling panel (AID 1111).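 Note: labelled calmodulin applied in Tris saline Tween buffer holding calcium plus EGTA and DTT.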 Particulars: Cy5-CALM1 binding fluorescence, higher = more signal.
The target is the same in assay [15]. Description: small molecules binding Ca-loaded calmodulin-1 – biochemical, small-molecule microarray, Cy5-labelled CALM1, plus calcium, artefact control for SMM control-protein annotation, profiling panel (AID 1112).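 Note: score merges spot fluorescence with signal to noise from triplicate slides.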 To be noted: Cy5-CALM1 binding fluorescence, higher = more signal.
Assay [16] can be described thus: probe aWnt5a binding to arrayed compounds – biochemical, biotinylated probe, 635/667 nm fluorescence, primary screen (AID 1113).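 Note: score merges 667 nm fluorescence intensity with signal-to-noise per printed feature.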 Particulars: small-molecule microarray, higher = more signal.
Assay [17] is described as follows: probe aShh binding to arrayed compounds – biochemical, biotinylated probe, 635/667 nm fluorescence, primary screen (AID 1114).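 Note: probe is biotin-labelled aShh protein from a stem cell growth factor screen; measures binding of labelled protein to compounds printed on the slide; score merges feature fluorescence at 667 nm with signal-to-noise.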 To be noted: small-molecule microarray, higher = more signal.
Assay [18] in a line: probe aNog binding to arrayed compounds – biochemical, biotinylated probe, 635/667 nm fluorescence, primary screen (AID 1115).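 Note: probe is biotinylated aNog protein used at 0.15 µg/mL for 1 h at 4 C; z-score combines 667 nm fluorescence of each spot with its signal to noise.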 To be noted: small-molecule microarray, higher = more signal.
Assay [19] has as its target Torsin-1A-interacting protein 1 (Homo sapiens) (UniProt Q5JTV8). Description: compound microarray binding of lysate hLAP1 – cell lysate, small-molecule microarray, COS7 lysate, 635/667 nm fluorescence, primary screen (AID 1116). Particulars: 635 nm fluorescence, higher = more signal.
Assay [20] addresses Alpha-bungarotoxin (Bungarus multicinctus) (UniProt P60615). Description: compounds binding labelled alpha-BTX control protein – biochemical, small-molecule microarray, Alexa647 label, 635/667 nm fluorescence, artefact control for SMM control protein annotation, profiling panel (AID 1117). To be noted: alpha-BTX-A647 binding fluorescence, higher = more signal.

Chain of Torsin-1A-interacting protein 1 (Homo sapiens) (Q5JTV8 whole entry, looked up): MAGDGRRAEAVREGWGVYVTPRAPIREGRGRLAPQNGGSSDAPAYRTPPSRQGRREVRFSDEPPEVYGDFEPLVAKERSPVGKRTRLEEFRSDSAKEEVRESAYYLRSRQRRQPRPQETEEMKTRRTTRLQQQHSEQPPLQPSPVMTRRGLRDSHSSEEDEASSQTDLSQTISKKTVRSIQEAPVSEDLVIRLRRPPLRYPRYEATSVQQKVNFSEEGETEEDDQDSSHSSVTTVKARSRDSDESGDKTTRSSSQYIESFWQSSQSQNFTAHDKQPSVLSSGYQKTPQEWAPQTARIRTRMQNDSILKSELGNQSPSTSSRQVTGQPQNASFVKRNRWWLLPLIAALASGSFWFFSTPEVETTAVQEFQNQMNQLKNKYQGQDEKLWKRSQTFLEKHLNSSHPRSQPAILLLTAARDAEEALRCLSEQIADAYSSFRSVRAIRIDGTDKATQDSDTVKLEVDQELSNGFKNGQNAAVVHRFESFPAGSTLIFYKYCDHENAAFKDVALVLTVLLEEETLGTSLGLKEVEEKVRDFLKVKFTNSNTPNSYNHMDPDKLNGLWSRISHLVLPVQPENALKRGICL
Chain of Alpha-bungarotoxin (Bungarus multicinctus) (P60615 whole entry, looked up): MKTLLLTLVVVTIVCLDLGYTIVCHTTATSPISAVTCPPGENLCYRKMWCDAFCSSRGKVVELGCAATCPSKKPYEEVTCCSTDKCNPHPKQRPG

On to `CCOC(=O)C[C@H]1[C@H](OC(=O)c2ccc(-c3ccccc3)cc2)[C@@H](NC(=O)c2ccc(-c3ccccc3)cc2)c2cc(OCCCO)ccc2N1C(=O)c1ccccc1`, for which the composite z-score in [1] is 0.518; in assay [2] it was 0.685; in assay [3] it was 0.365; in [5] it was 0.79; in assay [6], 0.477; in assay [7] it was 0.101. The composite z-score in assay [8] was 0.719; in assay [9], 0.69; in assay [10] it was -0.12; in [11], 1.01; in assay [13] it was 0.71; in assay [14], 1.1. Further, the composite z-score in assay [15] is 0.912; in assay [16], -0.0721; in assay [17], 0.0278; in [18], 0.412; in [19] it was 0.322; in [20], 1.14. The z-score is 0.594 (inactive) in assay [4] and -1.22 in [12].
With `COCCOC(=O)N1C(=O)[C@@]2(c3cc(C#CCC(C(=O)OC)C(=O)OC)ccc31)[C@H](C(N)=O)[C@H]1C(=O)O[C@H](c3ccccc3)[C@H](c3ccccc3)N1[C@@H]2c1ccccc1OCCO`, the composite z-score was 0.997 in [1]; -0.202 in assay [2]; -0.129 in [3]; 1.37 in assay [5]; 1.31 in assay [6]; 0.958 in assay [7]. In addition, the composite z-score was determined as 1.09 in assay [8]; 0.47 in assay [9]; 0.486 in [10]; 1.31 in assay [11]; 0.584 in [13]; 1.44 in [14]. In addition, the composite z-score is 0.308 in [15]; 0.0297 in [16]; -0.182 in assay [17]; -0.263 in assay [18]; 0.146 in assay [19]; 0.899 in [20]. Further, the values for the z-score in assay [4] and in [12] were -1.32 (inactive) and -3.36, respectively.
In the case of `COc1ccc([Si](C)(C)[C@@H]2[C@@H](CC(=O)N3Cc4ccccc4C[C@H]3CO)O[C@]3(C(=O)N(Cc4ccc(I)cc4)c4ccccc43)[C@H]2C)cc1`, the composite z-score in [1] was 0.458; in assay [2] it was -0.128; in assay [3], -0.357; in [5], 1.12; in [6], 0.66; in [7] it was 1.22. Further, the composite z-score in assay [8] worked out at 1.36; in [9] it was 1.45; in assay [10], 1.52; in assay [11] it was 1.3; in assay [13], 0.878; in assay [14] it was 0.186. Moreover, the composite z-score in assay [15] was 0.426; in assay [16], -0.0472; in assay [17] it was -0.304; in assay [18] it was -0.503; in assay [19] it was 0.224; in assay [20], 0.308. Moreover, the results for the z-score in assay [4] and in assay [12] were -1.36 (inactive) and -3.76, respectively.
Regarding `C=C(COC)/C(=C/C[C@@H](OC(=O)c1ccncc1)c1ccccc1OCCO)c1cnc2ccccc2c1`, the composite z-score in [1] was 0.247; in assay [2], -0.0501; in assay [3], 0.0321; in [5] it was 1.47; in assay [6] it was 1.29; in assay [7], 1.3. Also, the composite z-score in assay [8] came to 1.59; in assay [9], 0.651; in assay [10] it was 1.61; in assay [11], 1.24; in assay [13], 1.14; in assay [14], 0.528. Further, the composite z-score was -0.469 in assay [15]; 0.067 in assay [16]; 0.111 in assay [17]; 0.361 in [18]; 1.47 in [19]; 2.96 in assay [20]. Also, the values for the z-score in assay [4] and in assay [12] were 0.488 (inactive) and -2.8, respectively.
As to `[N-]=[N+]=NCc1ccccc1[C@H]1OC(c2ccc(OCCCO)cc2)=N[C@@]1(CCS(=O)(=O)c1ccccc1)C(=O)NCCN1CCOCC1`, the composite z-score in assay [1] was found to be 1.51; in assay [2], 0.667; in assay [3], 1.12; in [5], 1.38; in assay [6] it was 0.844; in assay [7], 0.135. Also, the composite z-score is 0.698 in assay [8]; 0.0689 in assay [9]; 0.914 in assay [10]; 1.49 in assay [11]; 0.0744 in assay [13]; 1.39 in assay [14]. For the same molecule, the composite z-score in assay [15] was 0.593; in assay [16] it was 0.143; in [17], -0.107; in assay [18], -0.612; in assay [19] it was 1.06; in [20], 1.3. Besides, the z-score was -0.757 (inactive) in assay [4] and -0.233 in assay [12].
For the molecule `C=CC[C@]12N=C(c3ccc(OCCCO)cc3)O[C@H]1c1ccccc1N(CCC)C2=O`, the composite z-score worked out at 1.18 in [1]; 0.43 in assay [2]; 0.693 in assay [3]; 1.11 in [5]; 1.25 in assay [6]; 0.37 in assay [7]. Besides, the composite z-score in assay [8] is 1.11; in assay [9] it was 0.277; in assay [10], 1.3; in [11] it was 0.685; in assay [13], 0.546; in assay [14] it was 0.117. The composite z-score in [15] was -0.267; in [16] it was 0.0344; in assay [17] it was 0.187; in [18], 0.993; in assay [19], 1.46; in assay [20], 0.666. Moreover, the z-score in assay [4] is -0.391 (inactive); in assay [12], -1.99.

For the origin of these results see PubChem BioAssay.
